In the library only some 19% were active in any assay of this set; here they are far more common.
Shiga inhibitor = Shiga toxin inhibition. Vero cells, Shiga toxin protein synthesis inhibition reporter. inhibition, % at 38.7 µM. 9.2% of 290,000 active. AID 2315; in the data active = inhibition mostly above about 28%, no sharp cut-off; inactive = mostly below about 43%
AMA1 RON2 block = inhibitors of Plasmodium falciparum AMA1-RON2 interaction; 0.2% of 360,000 active; Potency, µM (highest dose often 58.2 µM), actives largely listed as inhibitors; AID 720542; AlphaScreen AMA1-biotinylated RON2 peptide binding; also: nearly all actives have a fitted effect of over 45% in size
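AMA1 (3D7) with his tag at 25 nM final met compounds first, then biotinylated RON2 peptide at 25 nM; detection used donor plus acceptor beads, 10 µg/mL apiece, read by AlphaScreen after 30 min at room temperature.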
Pf growth 96h = P. falciparum growth inhibition at 96 hour, primary screen for plastid delayed-death inhibitors. P. falciparum luciferase reporter growth, 96 h. 6.9% of 320,000 active. Potency, µM (highest dose often 28.7 µM), usual class: inhibitors. AID 504834
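Cell-based qHTS: luciferase-tagged P. falciparum in erythrocytes (2% hematocrit, 0.05% parasitemia final) incubated with compounds for 96 hours, 37 C, 5% CO2; luciferase detection reagent then added and luminescence measured.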
CHX counter = counter-screen hit for Shiga toxin inhibitors, cycloheximide; cell reporter, cycloheximide protein synthesis inhibition counterscreen; max response, %; 12% of 300,000 active; AID 2314; in the data active = max response mostly above about 13%, no sharp cut-off; inactive = mostly below about 14%; also: read at 38.3 µM for the half of the compounds with a filed dose
SARS PLpro yeast = SARS-CoV PLP inhibition in yeast; S. cerevisiae expressing SARS-CoV PLpro, growth rescue; Potency, µM (series often up to 32.9 µM), most hits filed as activators; 0.19% of 330,000 active; AID 485353; calls by dose curve; also: nearly all actives have a fitted effect of over 55% in size
Pf growth 48h = P. falciparum growth inhibition at 48 hours (one generation); P. falciparum luciferase growth in erythrocytes, 48 h; Potency, µM (doses to about 28.7 µM), usual class: inhibitors; 5.9% of 310,000 active
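In quantitative HTS format, infected erythrocytes bearing luciferase-reporter parasites were treated for a single generation at 37 C. Luminescence after adding detection reagent served as the growth measure.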
Numbers stand for hits; i = inactive; ? = inconclusive; nt = no result shown; + = active, no number; [ ] = another dose, or the depositor's remark. Unless noted, calls follow the shape of the dose curve; as a rule, active = well fitted curve in the direction sought with a large enough effect; inconclusive = small, poorly fitted or top-dose-only effect, or another doubt; inactive = no such curve, though single readings can be large; an effect the other way counts as inactive or inconclusive.

SMILES	Shiga inhibitor	AMA1 RON2 block	Pf growth 96h	CHX counter	SARS PLpro yeast	Pf growth 48h
CCOC(=O)c1ccc(NC(=O)N(CC)CC)cc1	62.2	i	i	37.4	i	i
CN(C)C(CNc1ccc(C(F)(F)F)cc1[N+](=O)[O-])c1ccccc1 (stereo not given)	i	14µM	i	i	i	?
CCN(CCNC(=O)C1CCN(S(C)(=O)=O)CC1)c1ccccc1	i	i	4.7µM	i	i	i
O=C(N/N=C/c1ccc2c(c1)OCO2)C(=O)Nc1ccccc1	i	i	i	i	i	i
CC(=O)c1ccc(NC(=O)C2CCN(S(=O)(=O)c3cccs3)CC2)cc1	44	i	?	44	i	?
CCCCN(C)CCN1C(=O)C2C(C(=O)Nc3cccc(OC)c3)C3C=CC2(O3)C1C(=O)NC1CCCCC1C (stereo not given)	i	i	?	i	i	?
Cc1cccc(/C=N/NC(=O)c2ccc(NC(=O)c3ccccc3Cl)cc2)n1	i	i	?	i	i	i
Cc1c(C)c2c(OCC(=O)Nc3ccc(CCO)cc3)cc3c(c2oc1=O)CCC(C)(C)O3	i	i	13.1µM	i	i	8.28µM
O=C(C(Cl)Cl)N1CCN(Cc2ccccc2)CC1	i	i[2.32 µM]	i	i	i	i
COc1ccc(CNC(=O)c2ccc(NC(=O)C3=CSCCO3)cc2)cc1	71	i	?	28	i	i
O=S(=O)(O)Sc1ccccc1	nt	i	nt	nt	nt	nt
Cc1cccc(OCc2n(CC(=O)OC3CC(C)CCC3C(C)C)c3ccccc3[n+]2C)c1 (stereo not given)	i	i	i	i	i	2.3µM
COc1ccccc1-c1noc(-c2cccs2)n1	111	i	i	44	i	i
CC(=O)NC12CC3CC(C1)CC(C(=O)OCC(=O)NC(=O)c1cccn1C)(C3)C2	i	i	nt	20.3	i	i
COc1ccc(NC(=O)CN2CCN(C(=O)c3ccco3)CC2)c(OC)c1	i	i	i	i	i	10µM
COc1cc(C(=O)Nc2ccc(C)cc2)c2ccccc2n1	i	i	i	i	i	i[0.00184 µM]
COc1ccccc1OCC(=O)NCc1ccco1	i	i	i	i	i	i
COc1ccc2[nH]c(=O)c(CN(C(=O)C3CCCO3)c3cccc(C)c3)cc2c1 (stereo not given)	i	nt	8.3µM	i	i	i
O=c1c(-c2ccccc2)c1-c1ccccc1	104	nt	5.4µM	65	i	6.7µM
CC1=C(C(=O)N(C(C)C)C(C)C)CC(CC(=O)NCc2cccc3ccccc23)C(=O)N1Cc1ccccc1 (stereo not given)	nt	i	nt	nt	nt	nt
CCOC(=O)c1sc(N2C(=O)C(O)=C(C(=O)c3ccco3)C2c2ccc([N+](=O)[O-])cc2)nc1C (stereo not given)	nt	i	nt	nt	nt	nt
COCCNc1nc(-c2ccccc2F)c2sc(-c3ccccc3)cc2n1	nt	i	nt	nt	nt	nt
CCc1ccc(C(C)NC(=S)NCc2ccc(F)cc2)cc1 (stereo not given)	i	i	15µM	i	i	13µM
CCN(CC)c1ccc2cc(S(=O)(=O)c3ccc(Cl)cc3)c(=O)oc2c1	i	i	13µM	i	i	?
CCC(C)Sc1cc(-c2nc3cc(C)ccn3c2NC2CCCCC2)ccc1OC (stereo not given)	nt	i	nt	nt	i	nt
SMILES	Shiga inhibitor	AMA1 RON2 block	Pf growth 96h	CHX counter	SARS PLpro yeast	Pf growth 48h
COc1ccc([C@@H]2CC=C(C(=O)O)[C@H](c3ccc(C)cc3)N2S(=O)(=O)c2ccc(C)cc2)cc1OC	nt	i	nt	nt	i	nt
O=C(O)c1ccc(N2C(=O)c3cccnc3C2=O)cc1	i	i	i	19	i	i
O=S(=O)(NCc1cccc(C(F)(F)F)c1)NCc1ccccc1F	i	i	i	i	i	i
O=C(C[n+]1cc(Br)cc2ccccc21)c1ccc(Br)cc1	i	i	?	i	i	i
O=C(NCCc1c[nH]c2ccccc12)c1cc(Cl)c2c(c1)OCO2	96	i	i	48	i	i
Cc1cccc(Cl)c1OCCCN1CCOCC1	48.9	i	3.7µM	21.4	i	i
O=C(Nc1ccccn1)c1ccc(COc2ccccc2Cl)o1	89	i	i	30	i	i
COc1ccc(NC(=O)CC2CCCCC2)cc1OC	i	?	2.6µM	27	i	3.3µM
OCCNC(=S)c1ccccc1	i	i	i	i	i	i
CC(N)c1ccc(Cl)cc1Cl (stereo not given)	i	i	?	i	i	i
O=C(/C=C/c1ccc(F)cc1)N1CCCN(C(=O)/C=C/c2ccc(F)cc2)CC1	i	i	i	i	i	i
CCC(=O)Nc1cccc(-c2nc3ccccc3o2)c1	i	i	nt	16	i	i
Cc1nn2c(-c3ccccc3)nnc2c2ccccc12	i	i	?	11.3	i	i
O=C(NC(Cc1ccccc1)C(=O)N1CCCCC1)c1ccccc1 (stereo not given)	nt	i	i	nt	i	i
CCOC(=O)c1c(NC(=O)CSc2nnnn2C)sc(C(=O)N(C)C)c1C	i	i	i	i	i	i
COC(=O)c1ccccc1NC(=O)c1ccc(COc2cc(C)cc(C)c2)o1	i	i	4.1µM	i	i	?
COC(=O)CNC(=O)COC(=O)Cc1ccc(Cl)cc1	i	i	i	i	i	?
CC(=O)Oc1ccc(C23c4ccccc4C2(OC(C)=O)c2cc(OC(C)=O)ccc23)cc1 (stereo not given)	nt	i	nt	nt	nt	nt
O=C(Nc1nc(COc2ccccc2)cs1)c1ccccc1F	14	i[11.6 µM]	i	i	i	i
CN(CC(=O)Nc1ccc(Cl)c(Cl)c1)C1CCCCC1	i	?	i	i	i	i
O=C(Nc1cccnc1Cl)c1cc2ccccc2o1	66	i	i	38	i	nt
COc1ccc(CN2CCN(S(=O)(=O)c3ccc(NC(C)=O)cc3)CC2)cc1OC	i	?	10µM	i	i	?
CCOC(=O)CNC(=O)c1sc(NC(=O)c2ccccc2F)nc1C	55	i	?	35	i	i
Cc1nc2nc(-c3ccco3)nn2c(C)c1Cl	i	i	nt	14	i	i
O=c1cc2c(=O)oc3cc(O)c(O)oc3c2c(O)c1O	i	10µM	8.3µM	i	i	5.2µM
O=C(NC(=S)N1CCCc2ccccc21)c1ccc(Cl)cc1	73.3	i	i	52.2	i	i
CCn1c(SCc2nc3ccccc3[nH]2)nnc1-c1cccs1	i	i	i	i	i	i
